Laboratory results published in the supplement of paper PMC11732987, “Enantioselective OTUD7B fragment discovery through chemoproteomics screening and high-throughput optimisation” (Communications Chemistry, 2025).

Legend:
Assay in all cases: log2 ratio of Biotin-Ahx-Ub-VS probe labelling (compound/DMSO); higher = less target engagement, active = hit call of the paper (q ≤ 0.05, log2 ratio ≤ -1)
Details in all cases: treatment time: 3 h
[1] = compound: CCC1N(CCc2sccc12)C(=O)CCl
Summary of the method: (§1)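 For activity-based profiling, 495 µg portions of HEK293T lysate in Tris/CHAPS/IGEPAL buffer with protease inhibitors were treated in triplicate with compound at 50 or 200 µM or with DMSO for 3 h. A 1 h incubation with Biotin-Ahx-Ub-VS (0.5 µM final) followed, then NeutrAvidin enrichment, LysC and trypsin digestion and diaPASEF LC-MS/MS. The compound/DMSO base-two log ratios were averaged from median-normalised label-free quantities using an unpaired t-test. Proteins needed at least 2 unique peptides to be included.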

[2] = compound: CN1c2ccccc2C(CS1(=O)=O)NC(=O)CCl
Summary of the method: as §1

[3] = compound: Cl.ClCC(=O)N1CCc2ncncc2C1
Summary of the method: as §1

[4] = compound: Cl.Cn1ncc2C(CCCc12)NC(=O)CCl
Summary of the method: as §1

[5] = compound: ClCC(=O)NC1CCOc2ccccc12
Summary of the method: as §1

[6] = compound: ClCC(=O)NC1CCCc2ccccc12
Summary of the method: (§2)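 The values are mean compound-versus-vehicle ratios derived by unpaired t-test. For 3 h, triplicate HEK293T lysate samples (495 µg each) were treated with compound at a series of concentrations or with vehicle, after which Biotin-Ahx-Ub-VS was added to 0.5 µM final for 1 h. Labelled deubiquitinases were enriched with NeutrAvidin, digested with LysC and trypsin, and analysed by diaPASEF LC-MS/MS. Ratios are log2 values from global-median-normalised Spectronaut label-free quantities, using proteins with two or more unique peptides.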

[7] = compound: ClCC(=O)N[C@@H]1CCCc2ccccc12
Summary of the method: as §2

[8] = compound: ClCC(=O)N[C@H]1CCCc2ccccc12
Summary of the method: as §2

[9] = compound: CCC1N(CCc2cc(OC)c(Cl)cc12)C(=O)CCl
Summary of the method: as §1

[10] = compound: CCCC1N(CCc2cc(OC)c(OC)cc12)C(=O)CCl
Summary of the method: as §1

Measured: log2 ratio of Biotin-Ahx-Ub-VS probe labelling

UCHL3 (UniProt P15374)
Sequence of UniProt P15374 (P15374 whole entry): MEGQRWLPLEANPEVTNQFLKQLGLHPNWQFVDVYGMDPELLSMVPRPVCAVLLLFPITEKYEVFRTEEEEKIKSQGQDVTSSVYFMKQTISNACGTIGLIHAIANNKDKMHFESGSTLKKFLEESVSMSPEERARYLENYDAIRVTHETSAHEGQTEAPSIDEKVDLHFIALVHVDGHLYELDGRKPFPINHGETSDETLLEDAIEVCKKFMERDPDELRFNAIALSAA
inactive: [1]; compound concentration: 50uM -0.196 | [1]; compound concentration: 200uM -0.314 | [2]; compound concentration: 50uM -0.297 | [2]; compound concentration: 200uM -0.153 | [3]; compound concentration: 50uM -0.183 | [3]; compound concentration: 200uM -0.417 | [4]; compound concentration: 50uM -0.099 | [4]; compound concentration: 200uM 0.0584 | [5]; compound concentration: 50uM -0.019 | [5]; compound concentration: 200uM -0.018 | [6]; compound concentration: 0.78uM -0.0289 | [6]; compound concentration: 1.56uM 0.0129 | [6]; compound concentration: 3.13uM -0.0693 | [6]; compound concentration: 6.25uM 0.048 | [6]; compound concentration: 12.5uM 0.0678 | [6]; compound concentration: 25uM -0.149 | [6]; compound concentration: 50uM 0.0701 | [6]; compound concentration: 100uM 0.149 | [6]; compound concentration: 200uM -0.0196 | [7]; compound concentration: 0.78uM -0.0917 | [7]; compound concentration: 1.56uM -0.101 | [7]; compound concentration: 3.13uM 0.0215 | [7]; compound concentration: 6.25uM 0.0584 | [7]; compound concentration: 12.5uM -0.0931 | [7]; compound concentration: 25uM -0.0862 | [7]; compound concentration: 50uM -0.186 | [7]; compound concentration: 100uM -0.142 | [7]; compound concentration: 200uM -0.0506 | [8]; compound concentration: 0.78uM -0.0451 | [8]; compound concentration: 1.56uM -0.0987 | [8]; compound concentration: 3.13uM 0.048 | [8]; compound concentration: 6.25uM 0.105 | [8]; compound concentration: 12.5uM -0.0766 | [8]; compound concentration: 25uM -0.0628 | [8]; compound concentration: 50uM -0.0352 | [8]; compound concentration: 100uM -0.00864 | [8]; compound concentration: 200uM -0.0634 | [9]; compound concentration: 50uM 0.093 | [9]; compound concentration: 200uM -0.266 | [10]; compound concentration: 50uM -0.509 | [10]; compound concentration: 200uM -0.431

USP12 (UniProt O75317)
Sequence of UniProt O75317 (O75317 whole entry): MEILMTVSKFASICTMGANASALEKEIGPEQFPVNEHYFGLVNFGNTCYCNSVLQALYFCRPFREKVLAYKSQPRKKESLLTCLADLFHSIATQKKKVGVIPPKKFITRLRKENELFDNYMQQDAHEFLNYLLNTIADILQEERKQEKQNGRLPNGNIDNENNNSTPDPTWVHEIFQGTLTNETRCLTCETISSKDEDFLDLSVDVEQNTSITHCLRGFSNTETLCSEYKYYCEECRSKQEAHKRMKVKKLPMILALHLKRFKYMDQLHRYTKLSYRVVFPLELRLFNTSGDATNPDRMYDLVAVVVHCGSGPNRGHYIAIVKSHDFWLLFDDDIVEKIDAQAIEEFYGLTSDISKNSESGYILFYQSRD
inactive: [1]; compound concentration: 50uM -0.336 | [1]; compound concentration: 200uM -0.364 | [2]; compound concentration: 50uM -0.67 | [2]; compound concentration: 200uM -0.285 | [3]; compound concentration: 50uM -0.414 | [3]; compound concentration: 200uM 0.0587 | [4]; compound concentration: 50uM 0.232 | [4]; compound concentration: 200uM 0.133 | [5]; compound concentration: 50uM -0.0656 | [5]; compound concentration: 200uM -0.128 | [6]; compound concentration: 0.78uM -0.261 | [6]; compound concentration: 1.56uM -0.455 | [6]; compound concentration: 3.13uM -0.802 | [6]; compound concentration: 6.25uM -0.549 | [6]; compound concentration: 12.5uM -0.298 | [6]; compound concentration: 25uM -0.852 | [6]; compound concentration: 50uM -0.524 | [6]; compound concentration: 100uM -0.285 | [6]; compound concentration: 200uM -0.69 | [7]; compound concentration: 0.78uM -0.131 | [7]; compound concentration: 1.56uM 0.0424 | [7]; compound concentration: 3.13uM 0.272 | [7]; compound concentration: 6.25uM 0.0447 | [7]; compound concentration: 12.5uM -0.0347 | [7]; compound concentration: 25uM -0.263 | [7]; compound concentration: 50uM -0.715 | [7]; compound concentration: 100uM -0.0609 | [7]; compound concentration: 200uM -0.175 | [8]; compound concentration: 0.78uM -0.247 | [8]; compound concentration: 1.56uM -0.665 | [8]; compound concentration: 3.13uM 0.0603 | [8]; compound concentration: 6.25uM 0.103 | [8]; compound concentration: 12.5uM -0.0251 | [8]; compound concentration: 25uM -0.184 | [8]; compound concentration: 50uM -0.474 | [8]; compound concentration: 100uM -0.242 | [8]; compound concentration: 200uM -0.748 | [9]; compound concentration: 50uM -0.0261 | [9]; compound concentration: 200uM -0.904 | [10]; compound concentration: 50uM -0.303 | [10]; compound concentration: 200uM -0.368

USP42 (UniProt Q9H9J4)
Sequence of UniProt Q9H9J4 (Q9H9J4 whole entry): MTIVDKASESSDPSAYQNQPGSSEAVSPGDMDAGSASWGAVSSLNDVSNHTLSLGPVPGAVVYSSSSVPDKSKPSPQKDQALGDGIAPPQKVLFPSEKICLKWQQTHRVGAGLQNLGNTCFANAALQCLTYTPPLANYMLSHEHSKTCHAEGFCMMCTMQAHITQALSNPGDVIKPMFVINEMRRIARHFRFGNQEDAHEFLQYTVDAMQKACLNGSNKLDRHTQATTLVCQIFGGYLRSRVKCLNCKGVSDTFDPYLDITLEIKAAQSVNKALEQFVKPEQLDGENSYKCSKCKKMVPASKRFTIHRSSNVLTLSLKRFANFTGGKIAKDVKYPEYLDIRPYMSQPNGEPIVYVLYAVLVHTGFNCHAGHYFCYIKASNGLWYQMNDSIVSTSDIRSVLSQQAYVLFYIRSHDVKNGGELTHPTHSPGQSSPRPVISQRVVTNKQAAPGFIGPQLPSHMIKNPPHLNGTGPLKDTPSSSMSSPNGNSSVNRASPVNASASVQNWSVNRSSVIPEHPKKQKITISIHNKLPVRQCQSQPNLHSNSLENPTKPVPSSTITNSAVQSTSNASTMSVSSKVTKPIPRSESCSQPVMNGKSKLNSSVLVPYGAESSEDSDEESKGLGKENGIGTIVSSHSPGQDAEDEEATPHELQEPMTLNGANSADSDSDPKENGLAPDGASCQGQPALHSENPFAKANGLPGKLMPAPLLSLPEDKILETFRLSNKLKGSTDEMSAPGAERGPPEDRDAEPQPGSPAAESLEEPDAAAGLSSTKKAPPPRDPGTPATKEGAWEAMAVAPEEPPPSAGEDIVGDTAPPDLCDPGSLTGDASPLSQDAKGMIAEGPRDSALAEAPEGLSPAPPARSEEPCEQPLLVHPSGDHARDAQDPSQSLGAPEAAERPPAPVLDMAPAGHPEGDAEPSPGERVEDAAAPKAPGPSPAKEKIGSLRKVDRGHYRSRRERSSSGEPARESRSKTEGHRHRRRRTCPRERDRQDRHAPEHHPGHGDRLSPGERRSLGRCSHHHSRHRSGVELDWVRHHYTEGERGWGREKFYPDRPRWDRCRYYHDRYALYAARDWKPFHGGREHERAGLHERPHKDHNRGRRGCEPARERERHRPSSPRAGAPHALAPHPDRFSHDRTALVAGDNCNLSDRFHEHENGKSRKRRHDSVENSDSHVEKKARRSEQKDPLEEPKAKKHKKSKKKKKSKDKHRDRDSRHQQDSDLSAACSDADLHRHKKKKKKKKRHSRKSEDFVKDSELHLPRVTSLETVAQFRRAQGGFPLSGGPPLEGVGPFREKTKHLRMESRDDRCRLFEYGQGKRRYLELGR
inactive: [1]; compound concentration: 50uM 0.0875 | [1]; compound concentration: 200uM 0.424 | [2]; compound concentration: 50uM 0.125 | [2]; compound concentration: 200uM 0.131 | [3]; compound concentration: 50uM 0.0642 | [3]; compound concentration: 200uM 0.249 | [4]; compound concentration: 50uM -0.167 | [4]; compound concentration: 200uM 0.115 | [5]; compound concentration: 50uM -0.093 | [5]; compound concentration: 200uM 0.371 | [6]; compound concentration: 0.78uM -0.0166 | [6]; compound concentration: 1.56uM -0.0953 | [6]; compound concentration: 3.13uM -0.0821 | [6]; compound concentration: 6.25uM -0.0491 | [6]; compound concentration: 12.5uM -0.106 | [6]; compound concentration: 25uM -0.0142 | [6]; compound concentration: 50uM -0.0733 | [6]; compound concentration: 100uM 0.00602 | [6]; compound concentration: 200uM -0.207 | [7]; compound concentration: 0.78uM 0.0511 | [7]; compound concentration: 1.56uM 0.0688 | [7]; compound concentration: 3.13uM 0.0123 | [7]; compound concentration: 6.25uM 0.154 | [7]; compound concentration: 12.5uM -0.0261 | [7]; compound concentration: 25uM 0.0226 | [7]; compound concentration: 50uM -0.157 | [7]; compound concentration: 100uM 0.109 | [7]; compound concentration: 200uM 0.00814 | [8]; compound concentration: 0.78uM -0.186 | [8]; compound concentration: 1.56uM -0.0565 | [8]; compound concentration: 3.13uM -0.196 | [8]; compound concentration: 6.25uM -0.273 | [8]; compound concentration: 12.5uM -0.0469 | [8]; compound concentration: 25uM 0.0215 | [8]; compound concentration: 50uM -0.0548 | [8]; compound concentration: 100uM 0.132 | [8]; compound concentration: 200uM -0.0982 | [9]; compound concentration: 50uM -0.199 | [9]; compound concentration: 200uM 0.281 | [10]; compound concentration: 50uM -0.0757 | [10]; compound concentration: 200uM 0.0626
